# Among all 310,000 compounds or so, about 14,000 (4.5%) showed an effect of 50% or more. Effects have a minus sign here. For the sample, strong results were picked, then their nearest neighbours and some compounds at random.
# Biological target: human ether-à-go-go-related gene (hERG) potassium channel (human, UniProt Q12809)
# Test: primary screen, population patch clamp on CHO cells stably expressing hERG; higher = less effect of the substance
# 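Note: peak tail current of the secondary pulse compared with the same well before compound.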
# human ether-à-go-go-related gene (hERG) potassium channel, sequence (Q12809 whole entry, looked up): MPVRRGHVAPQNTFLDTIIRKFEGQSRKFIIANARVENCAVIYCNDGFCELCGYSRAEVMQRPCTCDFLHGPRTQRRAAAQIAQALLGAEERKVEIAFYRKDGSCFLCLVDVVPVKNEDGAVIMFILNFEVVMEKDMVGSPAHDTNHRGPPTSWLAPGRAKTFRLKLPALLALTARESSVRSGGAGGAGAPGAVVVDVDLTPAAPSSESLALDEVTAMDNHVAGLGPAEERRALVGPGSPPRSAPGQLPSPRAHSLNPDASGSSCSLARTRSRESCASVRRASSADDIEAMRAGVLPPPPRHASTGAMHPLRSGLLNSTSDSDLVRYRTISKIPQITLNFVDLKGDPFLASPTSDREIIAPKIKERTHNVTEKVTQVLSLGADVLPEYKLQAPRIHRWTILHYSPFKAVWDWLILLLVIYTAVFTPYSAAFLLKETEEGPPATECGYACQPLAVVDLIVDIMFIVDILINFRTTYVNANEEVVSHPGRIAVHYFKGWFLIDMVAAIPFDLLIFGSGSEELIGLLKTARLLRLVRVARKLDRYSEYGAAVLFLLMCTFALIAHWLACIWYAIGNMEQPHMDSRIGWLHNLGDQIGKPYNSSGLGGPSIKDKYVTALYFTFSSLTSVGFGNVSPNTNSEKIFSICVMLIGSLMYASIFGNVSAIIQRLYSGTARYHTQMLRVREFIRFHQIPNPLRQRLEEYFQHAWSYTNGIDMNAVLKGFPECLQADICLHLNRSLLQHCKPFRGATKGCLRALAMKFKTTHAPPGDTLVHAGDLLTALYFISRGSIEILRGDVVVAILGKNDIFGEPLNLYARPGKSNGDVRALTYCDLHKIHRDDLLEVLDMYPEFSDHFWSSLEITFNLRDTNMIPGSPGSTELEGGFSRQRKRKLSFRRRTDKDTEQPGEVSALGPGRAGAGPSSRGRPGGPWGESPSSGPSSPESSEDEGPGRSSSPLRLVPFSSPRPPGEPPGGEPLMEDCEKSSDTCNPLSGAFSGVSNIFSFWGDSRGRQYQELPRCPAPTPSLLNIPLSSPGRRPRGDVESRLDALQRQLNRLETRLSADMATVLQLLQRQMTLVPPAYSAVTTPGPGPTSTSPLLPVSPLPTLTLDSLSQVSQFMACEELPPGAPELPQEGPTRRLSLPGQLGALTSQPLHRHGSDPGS
row,SMILES,"hERG current change (%, negative = inhibition) at 10uM"
1,CCOC(=O)C1(c2ccccc2)CCN(CCC(C#N)(c2ccccc2)c2ccccc2)CC1.Cl,-25%
2,CCN1CCN(C(CNS(=O)(=O)c2ccc(OC)c(C)c2)c2cccnc2)CC1 (stereo not drawn),-70.2%
3,CCOC(=O)c1[nH]c2ccccc2c1NC(=O)COC,-4.53%
4,COCCCNC(=O)c1cn(Cc2c(F)cccc2Cl)nn1,-3.65%
5,COc1ccccc1C(O)(C(=O)NN(C)c1ccccc1)c1ccccc1OC,9.03%
6,O=C(COc1ccccc1)N1CCN(C(=O)COc2ccccc2)CC1,-32.2%
7,CC(=O)Nc1ccccc1-c1nc2ccc(C(=O)N3CCN(c4cc(C)ccc4C)CC3)cc2[nH]c1=O,-23.5%
8,CN(Cc1ccccc1)S(=O)(=O)c1ccc(OCC(=O)NCc2ccccn2)cc1,-32.6%
9,Cc1ccc(C)c(OCc2cc(C(=O)N3CCN(c4cnccn4)CC3)no2)c1,-81.7%
10,O=S(=O)(NCC1(N2CCOCC2)CCCCC1)c1ccc(Cl)cc1C(F)(F)F,-0.581%
11,Cc1ccc(CN2CCC(c3nc4ccc(Cl)cc4[nH]3)CC2)cc1,-83%
12,CCCCNC(=O)c1nn(-c2ccccc2OC)c(=O)c2ccccc12,-4.46%
13,O=C1CN(C(=O)C2CC2)c2ccccc2N1,-15.8%
14,CCCCNC(=O)NS(=O)(=O)c1ccc(NC(=O)CCC(=O)c2cccs2)cc1,23.1%
15,Cc1nc2ccccc2c(=O)n1NC(=O)c1cncc(Br)c1,14.9%
16,CCCCOc1ccccc1C(=O)NNC(=S)NC(=O)c1ccccc1[N+](=O)[O-],3.48%
17,COc1ccc(-n2c(CNc3ccc(C)cc3)nnc2SCc2ccccc2)cc1,-7.09%
18,Cc1ccc(C)c2c(SC(C)C(=O)NCc3ccco3)nc(-c3ccccc3)nc12 (stereo not drawn),-64.7%
19,CCCCn1c(=O)n(Cc2cccc(F)c2)c(=O)c2c1ncn2Cc1ccco1,-14.7%
20,Cc1ccc2nc(SCC(=O)Nc3ccc(C(N)=O)cc3)[nH]c2c1,3.74%
21,CC(C)C(c1nnnn1Cc1ccccc1)N1CCN(Cc2ccc3c(c2)OCO3)CC1 (stereo not drawn),-52%
22,Cc1ccc(-n2cc(CNCCN3CCOC3=O)c(-c3cccc(C)c3)n2)cc1,-69.1%
23,CNC(=S)NCC(O)c1ccc([N+](=O)[O-])cc1 (stereo not drawn),5.5%

row,SMILES,"hERG current change (%, negative = inhibition) at 10uM"
1,CCCCCCCNC(=O)CC(NS(=O)(=O)c1ccc(NC(C)=O)cc1)C(C)C (stereo not drawn),3.19%
2,CCn1c(SCC(=O)NCc2ccco2)nnc1-c1cccs1,-8.86%
3,COC(=O)Cn1cnc2c(C#N)c3n(c2c1=O)CCCCC3,-8.01%
4,Cc1cc(C(=O)N(C)C2CCCCC2)no1,11.7%
5,COc1ccccc1N1CCN(C2CCCN(Cc3cccc(O)c3)C2)CC1 (stereo not drawn),-9.65%
6,OCCC1CN(Cc2ccc3nonc3c2)CCN1Cc1ccsc1 (stereo not drawn),-66.1%
7,Cc1ccc(O)c(-c2cc(C(=O)Nc3c(C)n(C)n(-c4ccccc4)c3=O)[nH]n2)c1,8.4%
8,CCCCN(C)C(=O)c1nc2ccccn2c1CN1CCN(c2ccccn2)CC1,-7.16%
9,Cc1ccc(S(=O)(=O)NCCC(=O)NCC(c2ccc(F)cc2)N2CCOCC2)cc1 (stereo not drawn),-5.84%
10,CCCCc1cc(=O)oc2cc(C)cc(OCC(=O)Nc3cccnc3)c12,26.7%
11,CSc1cccc(NC(=O)/C=C/c2ccccc2)c1,-7.06%
12,COc1ccc2c(c1)C=C(CN1CCN(C(C)C)C(CCO)C1)CO2 (stereo not drawn),5.68%
13,O=[N+]([O-])c1ccc(S(=O)(=O)N2CCN=C2SCc2cccnc2)cc1,-68.1%
14,O=C(NCCN1CCN(Cc2ccccc2)CC1)c1ccc(CS(=O)(=O)c2ccc(Br)cc2)o1,-79.8%
15,Cc1ccc(S(=O)(=O)N(C)c2ccc(OCC(=O)NCc3ccco3)cc2)cc1,-44.8%
16,COc1ccc(-n2cc(CNCCc3cnc[nH]3)c(-c3cccc(F)c3)n2)cc1,-28.9%
17,Cc1ccc(S(=O)(=O)n2c(CN3CCCC(C)C3)nc3ccccc32)cc1 (stereo not drawn),-14.6%
18,CCCCCCC1NC(C(=O)O)CS1 (stereo not drawn),-0.451%
19,CCN(CC)CCCNc1cc(C(F)(F)F)c(C#N)c2nc3ccccc3n12,-18.4%
20,Cc1cc(=O)n(C)c(=O)n1CCCCCCOc1ccc([N+](=O)[O-])cc1,-63.9%
21,CCc1nnc(NC(=O)CSc2ncc(-c3ccccc3)n2C)s1,-0.226%
22,CCN(Cc1ccccc1)C(=O)c1c(-c2ccccc2Cl)noc1C,-9.34%

# Reference: paper PMC4336329 (PLoS ONE, 2015)
